Screen size: about 360,000 compounds; about 11,000 (3.1%) were called active. A call without a number means that no potency is given here. Another 4% or so got no clear call; they are omitted. The call rests on the fitted dose curve; in most records, active means well fitted inhibition curve with a large enough effect; inconclusive means small, poorly fitted or top-dose-only effect; inactive means no such curve, though single readings can be large or run the other way. The sample as a whole holds a higher share of actives than the screen did.
Molecular target: Schistosoma mansoni thioredoxin glutathione reductase (TGR) (UniProt Q962Y6)
Test: qHTS Assay for the Inhibitors of Schistosoma Mansoni Peroxiredoxins; further: nearly all actives have a fitted effect of over 60% in size
Conditions: purified TGR, DTNB reduction, TNB absorbance 405 nm; series mostly up to 114 µM
Method in brief: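 Kinetic colorimetric format: TGR-catalysed, NADPH-driven DTNB reduction monitored via TNB absorbance. Enzyme dispensed at 20 nM; compound exposure 15 min at room temperature before reaction start.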
Potency means the concentration at half of the fitted maximal effect.

SMILES | Potency
COc1ccc(-n2c(SCC(=O)NCc3ccco3)nnc2-c2c[nH]c3ccccc23)cc1 | inactive
O=C(CCNC(=O)c1ccc(Br)cc1)NCC(c1ccco1)N1CCCCC1 (stereo not given) | inactive
Cn1cc(S(=O)(=O)N2CCC(Cc3ccccc3)CC2)c(=O)n(C)c1=O | inactive
CCN(CC)C(=O)CSc1nc2ccsc2c(=O)n1Cc1ccccc1Cl | inactive
CN1c2ccc(C=O)c3c(C=O)ccc(c23)N(C)C1(C)C | 35.5 µM (active)
CCC1=Nc2cc(C(=O)NCC(C)c3ccccc3)ccc2Sc2ccc(C)cc21 (stereo not given) | inactive
COc1ccc(-n2c(=O)c3sc4ccccc4c3n(CC(=O)Nc3cccc(C)c3)c2=O)cc1 | inactive
COc1cccc(N2CC(NS(=O)(=O)c3ccc(Cl)cc3)CC2=O)c1 (stereo not given) | inactive
Cc1cc(C)c2oc(C(=O)Nc3ccc(S(=O)(=O)N(C)c4ccccc4)cc3)cc(=O)c2c1 | inactive
CCN(C(=O)CSc1nnc(C)n2c1cc1occc12)c1ccccc1 | inactive
CCc1ccc(NC(=O)CSc2nc3c([nH]c4ccccc43)c(=O)n2-c2cccc(OC)c2)cc1 | inactive
CCCn1c2ccccc2c2cnn(CC(=O)NCC3CCN(Cc4ccc(C)cc4)CC3)c(=O)c21 | inactive
CN(C)S(=O)(=O)c1cc(NC(=O)CN2C(=O)NC3(CCCc4ccccc43)C2=O)ccc1Cl (stereo not given) | inactive
CCOc1ccc(NC(=O)c2c(NCc3cccc(OC)c3OC)sc3c2CCC3)cc1 | inactive
Cc1ccc(-c2csc3nnc(SCC(=O)NCc4ccco4)n23)cc1 | inactive
Cc1cc(S(=O)(=O)Nc2ccc(C(=O)NCC(c3ccco3)N3CCCC3)cc2)ccc1F (stereo not given) | inactive
Cc1ccc(C)c(N2CCN(c3ccc4cc(S(=O)(=O)N5CCC(C)CC5)ccc4n3)CC2)c1 | inactive
COc1ccccc1-n1c(-c2ccc(C)cc2)cn2c3c(=O)n(C)c(=O)n(C)c3nc12 | inactive
O=C(CSc1nc(-c2ccco2)cc(C(F)(F)F)n1)N1CCc2ccccc2C1 | 11.2 µM (active)
CC(=O)Nc1ccc(NC(=O)CCCc2nc(-c3ccc(C(C)(C)C)cc3)no2)cc1 | inactive
COc1cc([N+](=O)[O-])ccc1NC(=O)COC(=O)CCOc1ccc(C)cc1 | 35.5 µM (active)
CN(CC(=O)Nc1ccc(F)cc1)C(=O)c1ccc(-c2ccc(Cl)cc2)o1 | inactive
C[C@@H]1C[C@@H]2O[C@H]2/C=C\C=C\C(=O)Cc2c(Cl)c(O)cc(O)c2C(=O)O1 | 4.47 µM (active)
COc1ccc(-c2cc(C(=O)NCc3cc(OC)c(OC)c(OC)c3)[nH]n2)cc1 | inactive
O=C(CNS(=O)(=O)c1ccccc1)N1CCN(C(=O)c2ccco2)CC1 | inactive

SMILES | Potency
O=C(COC(=O)Cn1cnc2ccccc2c1=O)NCc1ccccc1Cl | inactive
O=C(CSc1nc(-c2cccc(F)c2)[nH]c1-c1ccccc1)Nc1ccc2c(c1)OCO2 | inactive
CCOc1ccc(C2c3[nH]c4ccccc4c3CCN2Cc2cccn2-c2ncccn2)cc1 (stereo not given) | inactive
Cn1c(COc2ccccc2C(C)(C)C)nc2ccccc21 | inactive
O=C(CC(Cc1ccccc1)C(=O)O)NCCc1ccc2c(c1)OCO2 (stereo not given) | inactive
C=CCn1c(SCc2csc(C)n2)nc2scc(-c3ccc(C)o3)c2c1=O | 7.94 µM (active)
Cc1c(CNC2CCCCC2)c(C(=O)O)c(C)n1Cc1cccc(Cl)c1 | inactive
CCOc1ccc(NC(=O)C(=O)NCCc2csc3nc(-c4ccccc4F)nn23)cc1 | inactive
Cc1cccc(N2C(=O)CC(SC(N)=Nc3ccccc3)C2=O)c1 (stereo not given) | inactive
Cc1cccc(C(C)C)c1NC(=O)C(NS(=O)(=O)c1cccc2nsnc12)c1ccccc1 (stereo not given) | inactive
O=C(NC1CCCCCC1)c1cccnc1Sc1ccc(Cl)cc1 | inactive
Cc1cccn2c(=O)c3cc(C(=O)NCCN4CCOCC4)c(=N)n(Cc4cccnc4)c3nc12 | inactive
Cc1ccc(/C=C/C(=O)O)cc1S(=O)(=O)N1CCC(Cc2ccccc2)CC1 | 25.1 µM (active)
COc1ccc(CCN2C(=O)C3CC=C(C)CC3C2=O)cc1OC (stereo not given) | inactive
CCCS(=O)(=O)N1CCC(n2c(C(F)(F)F)nc3cccnc32)CC1 | inactive
COc1ccc(CC(=O)Nc2nc3n(n2)C(c2ccccc2)CC(=O)N3)cc1OC (stereo not given) | inactive
CCOc1ccccc1NC(=O)C1CCCN(S(=O)(=O)c2cn(C)cn2)C1 (stereo not given) | inactive
Cc1cccc(N2CCN(C(=O)c3ccc(Nc4nc5ccccc5n5nnnc45)cc3)CC2)c1C | inactive
O=C(NCc1ccco1)C(c1ccncc1)N(C(=O)Cn1nnc2ccccc21)c1ccccc1 (stereo not given) | inactive
Cn1c(-c2ccc(F)cc2)cnc1SCC(=O)NNC(=O)Cc1ccccc1 | inactive
COC(=O)C1=NN(c2ccccc2)C2C(=O)N(c3ccccc3OC)C(=O)C12 (stereo not given) | inactive
COC(=O)c1c(C)[nH]c(C(=O)/C=C/c2ccc(Cl)cc2)c1C | inactive
COc1ccc(CCNC(=O)C(=O)NCC2CCCN2S(=O)(=O)c2cccs2)cc1OC (stereo not given) | inactive
CCOC(=O)c1c(NC(=O)/C=C/c2ccco2)sc(C)c1C | 35.5 µM (active)
COc1ccc(S(=O)(=O)N(CC(=O)NCc2ccco2)c2ccc(F)cc2)cc1 | inactive

SMILES | Potency
CCN(C(=O)Cn1cnc2sc(C)c(S(=O)(=O)N3CCN(c4ncccn4)CC3)c2c1=O)c1ccccc1F | inactive
Cc1n[nH]c(=O)c2c(NC(=O)CSc3cc(Cl)ccc3Cl)oc(C)c12 | inactive
Cc1ccc2nc(SCC(=O)N3CCN(c4ccccc4)CC3)nc(=O)n2c1 | 50.1 µM (active)
Oc1ccc(N=Cc2c(O)ccc3ccccc23)cc1 | 28.2 µM (active)
Cc1ccc(SCC(=O)Nc2ccc3oc(-c4ccccc4C)nc3c2)cc1 | inactive
CC(=O)N1CCc2cc(S(=O)(=O)NC(Cc3ccccc3)C(=O)NCc3ccc(C)cc3)ccc21 (stereo not given) | inactive
O=C(c1ccco1)N1CCN(CCOc2ccccc2)CC1 | inactive
O=C(NCc1ccccc1Cl)C1=Cc2cc(Br)ccc2OC1 | inactive
COc1ccc(Cl)cc1S(=O)(=O)N1CCN(CC(=O)C(C)(C)C)CC1 | inactive
COc1ccc(OCC(=O)Nc2nnc(-c3ccco3)s2)cc1 | 28.2 µM (active)
C#CCOc1ccc(C2CC(=O)Nc3c2c(C)nn3-c2nc(C)cc(C)n2)cc1 (stereo not given) | inactive
Cc1ccc(NC(=O)CN2c3ccccc3S(=O)(=O)c3ccccc32)cc1F | inactive
O=C(COc1ccccc1Cl)N1N=C(c2cccs2)CC1c1ccco1 (stereo not given) | 35.5 µM (active)
COc1cccc(-n2ccn(CC(=O)NCc3ccc(C)cc3)c(=O)c2=O)c1 | inactive
CCOc1ccc(N(CC)S(=O)(=O)N2CCCC(C(=O)NCc3ccc(Cl)cc3)C2)cc1 (stereo not given) | inactive
COc1cc(OC)c(OC)cc1/C=C/c1nc2cc3ccccc3cc2c(=O)n1-c1ccc(F)c(Cl)c1 | inactive
Cc1cn(C)c(CC(=O)NCc2ccccc2)c1C(=O)O | inactive
CCN1C(=O)[C@@H]2[C@@H](c3ccc(-c4cccc(Cl)c4)cc3)N3CCC[C@@]3(C(=O)OC)[C@@H]2C1=O | 22.4 µM (active)
O=C(c1ccco1)N1CCN(C(=O)c2ccc(COc3ccc(F)cc3)o2)CC1 | 44.7 µM (active)
CCCCc1nn2c(=O)cc(COC(=O)c3cccc(NC(=O)COc4ccccc4)c3)nc2s1 | inactive
Cc1cc(C)c(-c2n[nH]c3c2C(c2ccccc2F)N(CCO)C3=O)c(O)c1 (stereo not given) | inactive
COC(=O)c1ccccc1SC1CC(=O)N(c2cccc(C)c2)C1=O (stereo not given) | 50.1 µM (active)
COC(=O)c1cc(NC(=O)CN2CCC(C(N)=O)(N3CCCCC3)CC2)cc(C(=O)OC)c1 | inactive
COC(=O)c1ccc(CSc2ccc3nnc(-c4ccccc4)n3n2)o1 | 56.2 µM (active)
O=C(CCn1nnc2ccccc21)OCC(=O)c1ccc([N+](=O)[O-])cc1 | inactive

SMILES | Potency
CNC(=S)N/N=C/c1ccc(N2CCOCC2)s1 | 28.2 µM (active)
CCOC(=O)c1ccc(CN(Cc2ccccc2)S(=O)(=O)c2ccc(Cl)cc2)cc1 | inactive
Cc1cc(C)c(NC(=O)CN2C(=O)c3cccnc3Oc3ccc(Cl)cc32)c(C)c1 | inactive
CC(=O)c1ccc(NC(=O)c2nc(-c3ccc(C)cc3)n3c2CCCCC3)cc1 | inactive
O=C(NCc1ccco1)C1CCCN(S(=O)(=O)c2cccc3nonc23)C1 (stereo not given) | 22.4 µM (active)
COc1ccc(C(=O)Nc2cccc(C(=O)OCc3cc(=O)n4c5c(sc4n3)CCCC5)c2)cc1 | inactive
CCC(c1nnnn1C1CCCC1)N(Cc1cccs1)Cc1cc2cccc(C)c2[nH]c1=O (stereo not given) | inactive
Cc1ccc(C(C(=O)NCc2ccco2)N(CC2CCCO2)C(=O)Cn2nnc3ccccc32)cc1 (stereo not given) | inactive
COc1ccc(OC)c(-c2csc(-c3c(N)c(C(=O)c4ccccc4)n4ccccc34)n2)c1 | inactive
CCCNC(=O)c1ccc(Cn2c(SCC(N)=O)nc3ccccc3c2=O)cc1 | inactive
C/C(=N/NC(=O)CC(=O)N/N=C(\C)c1ccc([N+](=O)[O-])cc1)c1ccc([N+](=O)[O-])cc1 | inactive
COc1ccc(-n2c(SCC(=O)NCc3cccs3)nnc2-c2ccoc2C)cc1 | 39.8 µM (active)
COc1ccc(/C=C/c2noc(-c3ccccc3O)n2)cc1OC | inactive
Cc1onc(NC(=O)c2ccc([N+](=O)[O-])o2)c1Br | 28.2 µM (active)
CCOC(=O)C1CCCN(C(=O)c2ccc(CS(=O)(=O)c3ccc(Br)cc3)o2)C1 (stereo not given) | 20 µM (active)
Cc1[nH]n(C)c(=O)c1C(=O)c1c(-c2c(Cl)cccc2Cl)noc1C | 25.1 µM (active)
CC(=O)Nc1ccc(NS(=O)(=O)c2ccc3c(c2)NC(=O)CC(=O)N3)cc1 | inactive
COc1cccc(-n2cc(C(=O)NCc3cccc(Cl)c3)c3ccccc3c2=O)c1 | inactive
CCC1(C)Cc2c(sc3[nH]c(=S)n(Cc4ccccc4)c(=O)c23)CO1 (stereo not given) | inactive
COc1cccc(CNC(=O)c2ccc3c(c2)N(Cc2ccc(C(F)(F)F)cc2)C(=O)c2ccccc2S3)c1OC | inactive
CCOc1ccc(NC(=O)c2c(NC(=O)Cc3ccccc3)sc3c2CCC(C)C3)cc1 (stereo not given) | inactive
O=S(=O)(NCc1ccccc1)c1ccc(S(=O)(=O)N2CCCC2)cc1 | inactive
COc1cc(NC(=O)Nc2ccc(C)cc2)cc([N+](=O)[O-])c1 | inactive
CC1CCCN(CC(=O)Nc2cc(Cl)ccc2Oc2ccccc2)C1 (stereo not given) | inactive
COc1ccc(N2C(=O)CC(SC(C)C)C2=O)cc1 (stereo not given) | inactive

Source: PubChem BioAssay AID485364 (National Center for Advancing Translational Sciences (NCATS), 2010)
